Most compounds without a hit are left out; they make up all but 5.3% or so of the library.
TDP1 block: blocks human tyrosyl-DNA phosphodiesterase 1; Potency, µM (top dose mostly 130 µM), without a hit: top-dose activity change, negative = inhibition, hits mostly inhibitors; AID 485290; hit rate 0.28% among 350,000; Q9NUW8; recombinant TDP1, AlphaScreen DNA substrate cleavage; note: potency is the fitted concentration of half-maximal effect; % is set by controls: 0 for no effect and ±100 for the full control effect; nearly all actives have a fitted effect of over 40% in size
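AlphaScreen read-out: signal falls as enzyme removes the 3' tyrosine-FITC from a 5'-biotinylated DNA oligo (15 nM, 5 min, RT). Enzyme was E. coli-made recombinant Tdp1 at 1 nM, exposed to compound for 15 min beforehand; beads 10 ug/ml, 10 min.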
HP1b binding inh: blocks HP1-beta chromodomain binding to methylated histone tails | P83916 | AlphaScreen HP1-beta / biotin-H3K9me3 peptide binding | Potency, µM (doses to about 114 µM), without a hit: top-dose activity change, negative = inhibition, actives largely listed as inhibitors | hit rate 0.56% among 390,000 | AID 540317; note: potency is the fitted concentration of half-maximal effect; nearly all actives have a fitted effect of over 70% in size
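AlphaScreen: HP1-beta (50 nM) preformed 30 min with biotin-H3(1-18)K9me3 peptide (50 nM) in PBS pH 7.4, 0.01% Tween-20. Compound added for 30 min at RT, then streptavidin donor/nickel chelate acceptor beads (10 ug/mL) for 30 min.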
CtBP-E1A blk: CtBP/E1A binding inhibition; AlphaScreen GST-E1A/His-CtBP binding, 1536-well; hits give low values; activity change, % (test concentration not listed); hit rate 0.49% among 340,000; in the data active = activity change below about -65%; inconclusive = mostly about -30% to -63%; note: % is set by controls: 0 for no effect and ±100 for the full control effect
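In 5 uL wells, 23 nL compound meets equimolar GST-E1A and His-CtBP (5X stock 125 nM each) for 2 h, 37 °C. Beads (5X, 50 ug/mL) then 1 h, 37 °C, dark.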
Six1-Eya2 blk: inhibitors of human Six1/Eya2 interaction; Q15475+O00167; AlphaScreen GST-Six1/His-Eya2 binding, biochemical; hits give low values; activity change, % (no concentration beside the values); hit rate 0.56% among 360,000; AID 651725; in the data active = activity change below about -65%; inconclusive = mostly about -30% to -63%; note: % is set by controls: 0 for no effect and ±100 for the full control effect
Target sequence (O00167 whole entry, looked up): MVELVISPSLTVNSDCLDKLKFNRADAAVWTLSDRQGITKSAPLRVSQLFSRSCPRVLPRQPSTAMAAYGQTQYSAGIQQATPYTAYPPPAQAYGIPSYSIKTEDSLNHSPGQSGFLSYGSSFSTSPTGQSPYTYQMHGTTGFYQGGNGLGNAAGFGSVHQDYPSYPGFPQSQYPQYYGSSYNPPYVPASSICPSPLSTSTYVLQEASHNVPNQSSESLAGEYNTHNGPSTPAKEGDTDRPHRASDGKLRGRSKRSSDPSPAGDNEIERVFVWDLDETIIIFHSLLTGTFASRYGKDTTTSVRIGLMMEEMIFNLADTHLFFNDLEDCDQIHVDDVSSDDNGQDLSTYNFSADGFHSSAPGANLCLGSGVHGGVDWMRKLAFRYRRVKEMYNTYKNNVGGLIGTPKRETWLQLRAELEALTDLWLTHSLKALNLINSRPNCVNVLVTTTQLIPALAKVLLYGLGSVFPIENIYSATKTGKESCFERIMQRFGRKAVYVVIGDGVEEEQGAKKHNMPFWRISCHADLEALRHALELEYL
Target sequence (Q15475 whole entry, looked up): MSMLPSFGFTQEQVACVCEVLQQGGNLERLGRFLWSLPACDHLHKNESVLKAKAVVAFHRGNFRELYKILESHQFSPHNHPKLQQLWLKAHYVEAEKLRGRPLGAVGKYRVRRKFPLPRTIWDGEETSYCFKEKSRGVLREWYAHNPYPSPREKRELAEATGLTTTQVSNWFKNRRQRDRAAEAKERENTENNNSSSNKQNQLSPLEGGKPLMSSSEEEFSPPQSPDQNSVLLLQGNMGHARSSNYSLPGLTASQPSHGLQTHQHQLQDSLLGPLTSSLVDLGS
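Homogeneous AlphaScreen proximity assay pairing GST-Six1 with His-tagged Eya2 (added as 5X mix: 250 nM and 500 nM) in 50 mM Tris pH 8.0, 300 mM NaCl, 1 mM TCEP. Glutathione donor and nickel acceptor beads; 1 h, 37 °C, dark.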
BAZ2B inh: inhibitors of human BAZ2B bromodomain; Potency, µM (top dose mostly 114 µM), for the others: at the highest dose activity change, negative = inhibition, most hits filed as inhibitors; hit rate 4.4% among 360,000; Q9UIF8; AlphaScreen BAZ2B-H3K14Ac peptide displacement; note: potency is the fitted concentration of half-maximal effect; % is set by controls: 0 for no effect and ±100 for the full control effect; nearly all actives have a fitted effect of over 60% in size
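Multi-concentration screen (max 110 uM) measuring displacement of acetylated histone H3 peptide from BAZ2B by AlphaScreen, using 50 nM protein, 50 nM peptide and 10 ug/mL streptavidin donor plus Ni-chelate acceptor beads.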
JMJD2A Tudor inh: JMJD2A Tudor domain (human) inhibition; AlphaScreen JMJD2A-Tudor / H3K4me3 peptide binding; hit rate 4.4% among 390,000; Potency, µM (titrated, usually from 114 µM), for inactives: at the top dose activity change, negative = inhibition, actives largely listed as inhibitors; O75164; AID 504339; note: potency is the fitted concentration of half-maximal effect; % is set by controls: 0 for no effect and ±100 for the full control effect; nearly all actives have a fitted effect of over 50% in size
* = called active by the depositor; ? = inconclusive; / = no result shown; [ ] = dose if it differs, or a comment. Unless noted, calls come from the whole dose curve; as a rule, active = well fitted inhibition curve with a large enough effect; inconclusive = small, poorly fitted or top-dose-only effect; inactive = no such curve, though single readings can be large or run the other way.

SMILES	TDP1 block	HP1b binding inh	CtBP-E1A blk	Six1-Eya2 blk	BAZ2B inh	JMJD2A Tudor inh
Cn1c(-c2csc(-c3ccccc3)n2)n[nH]c1=S	5%	-5%	-9	1	-18%	28µM*
C(=N\N=C\c1ccccn1)/c1ccccn1	/	59%	-28	-25	50µM*	?
CCCCOc1ccc(-c2n[nH]c(=S)n2Cc2ccccc2)cc1	/	2%	1	-3	-1%	-22%
Cc1ccc(/C(O)=C2/C(=O)C(=O)N(CCN3CCOCC3)C2c2cccnc2)cc1 (stereo unspecified)	-3%	46%	44	24	10%	89µM*
O=C1NC(c2ccccc2)C(C(=O)c2cccs2)=C1O (stereo unspecified)	0%	-1%	-10	1	-36%	25µM*
O=C(O)[C@@H]1[C@H]2C[C@H]3c4[nH]c5ccccc5c4CCN3C[C@@H]2CC[C@@H]1O	/	-36%	-15	-17	?	56µM*
CC[N+](C)(CC)CCOC(=O)C(O)(c1ccccc1)C1CCCCC1 (stereo unspecified)	3%	41%	5	2	-15%	-6%
COCC(=O)Nc1ccc(S(=O)(=O)NCC2CCCO2)cc1 (stereo unspecified)	/	12%	6	3	1%	0%
COc1ccc(C2c3ccccc3Oc3ncn(CCN4CCOCC4)c(=N)c32)cc1OC (stereo unspecified)	-6%	/	/	/	/	-35%
COc1cc(NC(=O)c2cccs2)c(OC)cc1NC(=O)Cc1ccccc1	14%	-3%	-6	-81*	-35%	-12%
COc1cc(-c2nnc(COC(=O)c3cc(C)no3)o2)cc(OC)c1OC	1%	30%	-1	0	-3%	-4%
Cc1c(CCC(=O)NCCCn2ccnc2)c(=O)oc2c(C)c3occ(C(C)(C)C)c3cc12	8%	5%	-22	-5	25µM*	?
[O-]c1c[n+](-c2ccc(-[n+]3cc([O-])on3)cc2)no1	-3%	?	5	-6	50µM*	?
Cc1ccc(CO)cc1Nc1ncnc2onc(-c3ccc(F)cc3)c12	-3%	20%	/	/	-3%	-12%
COc1ccc(Cc2n[nH]c(=S)o2)cc1	-6%	26%	-5	3	-4%	32µM*
COC(=O)C1=C(C)NC(C)=C(C(=O)O[C@@H]2CCCN(Cc3ccccc3)C2)[C@@H]1c1cccc([N+](=O)[O-])c1	/	?	-25	-22	/	45µM*
COc1ccccc1N/C(N)=N/c1nc(CSc2ccc(C)cc2)cc(=O)[nH]1	10%	-12%	-3	-11	-28%	79µM*
COc1ccccc1N1Cc2ccccc2C1	11%	1%	-2	0	56µM*	50µM*
O=C(OCc1cc(=O)n2nc(C3CC3)sc2n1)c1cccc(NC(=O)c2ccccc2Cl)c1	4%	4%	/	/	-6%	-13%
COc1ccc(C(=O)CC(=O)C(=O)Nc2ccccc2)cc1	/	50%	0	19	71µM*	-14%
CCOc1ccccc1-c1nc(C(N)=O)c2c(n1)n(-c1ccc3c(c1)OCO3)c(=O)n2C	5%	18%[57 µM]	/	/	1%	-16%
Cn1nnnc1Sc1ncnc2scc(-c3ccccc3S(C)(=O)=O)c12	/	/	/	/	/	-16%
CC1CCCCN1S(=O)(=O)c1ccc2[nH]c(=O)cc(C(=O)NCCc3ccc(Cl)cc3)c2c1 (stereo unspecified)	3%	34%	/	/	-2%	-19%
CCCCNC(=O)c1nn2c(C(F)(F)F)cc(-c3ccc(OC)cc3)nc2c1Br	/	23%	-2	-19	0%	35µM*
CC1CN(c2ccc([N+](=O)[O-])c(NCCOc3ccccc3)c2)CC(C)N1 (stereo unspecified)	8%	-3%	-23	-18	?	?
SMILES	TDP1 block	HP1b binding inh	CtBP-E1A blk	Six1-Eya2 blk	BAZ2B inh	JMJD2A Tudor inh
COc1ccnc(CSC(N)=Nc2ccc(F)cc2)c1	9%	-11%	?	?	50µM*	22µM*
CC1=C(C(=O)Nc2ccccc2)C2(CCCCC2)C(C#N)=C(SCC(N)=O)N1	1%	-15%	-8	-7	?	14µM*
O=C(CC1NCCNC1=O)Nc1ccc(F)c(Cl)c1 (stereo unspecified)	-2%	20%	/	/	-12%	-8%
O=C(Nc1ccccn1)c1sc2cc([N+](=O)[O-])ccc2c1Cl	5%	-33%	/	3	?	56µM*
CCCC1=Nc2cc(C(=O)N3CCCC3)ccc2Sc2ccc(C)cc21	6%	-12%	-16	-6	?	18µM*
CN(C)c1ccc(/C=C/c2cccc[n+]2[O-])cc1	8%	4%	5	0	-6%	-17%
Cc1ccccc1/C=N/N1CCN(c2ccccc2)CC1	3%	?	?	?	20µM*	?
CCS(=O)(=O)Nc1ccc(C2=NN(C(=O)c3ccccc3)C(c3cccs3)C2)cc1 (stereo unspecified)	2%	34%	-11	-1	79µM*	-22%
Cc1cccc(C)c1NC(=O)Cn1c(=O)n(CCCS(=O)(=O)C2CCCCC2)c(=O)c2ccccc21	0%	29%	/	/	3%	-14%
COc1ccc(CN2CCCC(C(=O)N3CCCC3)C2)c(OC)c1OC (stereo unspecified)	/	/	0	-6	/	/
Cc1nnc(Nc2ccccc2)n(N)c1=O	-1%	6%	-1	2	-15%	?
CC(C)CN(CC(C)C)C(=O)C1CCCN(S(=O)(=O)c2ccc3c(c2)oc(=O)n3C)C1 (stereo unspecified)	6%	59%	/	/	0%	-1%
c1ccc(NCc2nc3ccccc3n2CCOc2ccccc2)cc1	3%	-6%	1	-1	?	-32%
CN1CCN(c2ccc(Nc3c4ccccc4nc4ccccc34)cc2)CC1	21%	/	/	/	/	/
CSc1ccc(-c2nc3cc(C)ccn3c2Nc2ccc(C)cc2)cc1	2%	-7%	/	/	-10%	-16%
CCc1ccc(C2CC(=O)Oc3c2c(=O)n(C)c2ccccc32)cc1 (stereo unspecified)	5%	16%	/	/	-17%	-11%
Cc1ccsc1/C=N/n1c(-c2ccco2)n[nH]c1=S	2%	-10%	3	0	-21%[57.1 µM]	7.1µM*

Bioassay records deposited in PubChem by National Center for Advancing Translational Sciences (NCATS).
